Measured values from PubChem BioAssay.
Unmarked numbers belong to inactive results. The source made the active and inactive calls.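 How the source made its calls: active means inhibition of the reporter signal at or above 50%; inactive means inhibition below 50%.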 Where a SMILES comes first, the peptide text is derived from it. The star is where a group is joined. Boc = CC(C)(C)OC(=O)*

Assay: TLR3 IRF3 reporter activation blockers – cell-based, poly I:C stimulus, luciferase, 10K MLSCN set, primary screen (AID 602277)
Conditions: HEK293-TLR3 RL24 IRF3 luciferase reporter, at 10 µM, stronger effect = higher value

For `Cc1nc2ccccc2c(=O)n1NC(=O)c1c(O)c2c(n(CC(C)C)c1=O)CCCC2`, which inhibition is on record?
Its inhibition is 13.4%.

With `CCN(CC)C(=O)C1=C(C)NC(=O)NC1c1c(F)cccc1Cl` (stereo not given) as the compound, how does the inhibition read?
The inhibition was 10.6%.

For `COc1ccccc1OCc1ccc(C(=O)OCC2CCCO2)o1` (stereo not given), which inhibition is on record?
Its inhibition is -24.7%.

Which inhibition does the source give for `Cc1nc(CNS(=O)(=O)c2ccc3c(c2)OCCO3)cs1` here?
Its inhibition is -38.6%.

Which inhibition does the source give for `c1ccc(CC2CCN(Cc3nc(-c4ccccc4)no3)CC2)cc1` here?
Its inhibition is -19%.

Which inhibition does the source give for `CC(C)(C)OC(=O)N1CCCC1C(=O)N1CCCC1C(=O)N1CCCC1C(=O)O` (stereo not drawn) (Boc-Pro-Pro-Pro-OH; configuration not given here) here?
Its inhibition is 15.3%.

For `Cc1[nH]c(=O)[nH]c(=O)c1S(=O)(=O)N1CCN(c2cccc(Cl)c2)CC1`, which inhibition is on record?
The inhibition was -11.6%.

With `Cc1csc(SCC(=O)NC(=O)NCc2ccccc2)n1` as the compound, how does the inhibition read?
Its inhibition is 20%.

Which inhibition does the source give for `O=C1CC(N2CCC(C(=O)N3CCCCC3)CC2)C(=O)N1` (stereo not given) here?
Its inhibition is 16.2%.

With `COc1ccc(S(=O)(=O)NC2CCCCC2)c(C)c1C` as the compound, how does the inhibition read?
The inhibition was 26.9%.

For `O=C(NCc1ccccn1)c1ccc2nc(-c3ccco3)c(-c3ccco3)nc2c1`, which inhibition is on record?
The inhibition was 3.28%.

Which inhibition does the source give for `CN1CCCN(C(=O)c2cc(=O)[nH]c3ccccc23)c2nc3ccccc3nc21` here?
The inhibition was 34.1%.

For `COc1cc2c(cc1OC)CN(C(=O)COc1ccc(C#N)cc1)CC2`, which inhibition is on record?
Its inhibition is 4.87%.

With `Cc1noc(C)c1C(=O)OCC(=O)Nc1ccccc1C(=O)NC(C)c1ccccc1` (stereo not given) as the compound, how does the inhibition read?
The inhibition was 7.74%.

Which inhibition does the source give for `CCc1c(C)nc(N2CCN(Cc3ccccc3)CC2)[nH]c1=O` here?
Its inhibition is 10.6%.

With `CCOc1ccc(CCNC(=O)CCc2nc(-c3ccc(OC)cc3)no2)cc1OCC` as the compound, how does the inhibition read?
The inhibition was 12.3%.

With `O=C(O)CCCNS(=O)(=O)c1ccc(NCc2ccccc2)c(C(=O)O)c1` as the compound, how does the inhibition read?
Its inhibition is 10.3%.

With `CN1CCN(C(=O)c2ccccc2N(Cc2ccccc2)S(C)(=O)=O)CC1` as the compound, how does the inhibition read?
Its inhibition is 4.8%.

For `Cc1nc(=S)n(-c2ccccc2)[nH]1`, which inhibition is on record?
The inhibition was 10.6%.

For `Cc1ccc(S(=O)(=O)Cc2ccc(C(=O)NCCCN3CCN(C)CC3)o2)cc1`, which inhibition is on record?
The inhibition was 100% (active).

Which inhibition does the source give for `COc1cccc(-n2c(C)nc3c(cnn3-c3ccc(Cl)cc3)c2=O)c1` here?
The inhibition was 4.48%.

Which inhibition does the source give for `CC1(C)CC(=O)C(C=NCCc2ccc(S(N)(=O)=O)cc2)=C(O)C1` here?
Its inhibition is 20.3%.

With `Cc1oc(-c2ccccc2)cc1C(N)=O` as the compound, how does the inhibition read?
The inhibition was 3.48%.

Which inhibition does the source give for `O=C(Nc1ccc(N2CCOCC2)c(F)c1)c1ccncc1` here?
Its inhibition is -33.6%.

For `COCn1c(COc2ccccc2)nc2ccccc21`, which inhibition is on record?
Its inhibition is -112%.

For `COc1ccc(OC)c(C2=NOC(C(=O)NCCN3CCOCC3)C2)c1` (stereo not given), which inhibition is on record?
The inhibition was 25%.

Which inhibition does the source give for `Cc1cc(C(=O)Nc2cc(C)n(Cc3ccc(Cl)cc3)n2)no1` here?
Its inhibition is -27.1%.

For `Cc1cc(C(=O)CSCc2nnc3n(CCC(C)C)c(=O)c4ccccc4n23)c(C)n1C`, which inhibition is on record?
Its inhibition is 26.1%.

With `COc1ccc(-c2[nH]nc3c2C(c2ccccc2OC(=O)N2CCOCC2)C(C#N)=C(N)O3)cc1` (stereo not given) as the compound, how does the inhibition read?
The inhibition was 19%.

For `COC(=O)c1ccccc1NC(=O)Nc1cc(C)cc(C)n1`, which inhibition is on record?
The inhibition was 99% (active).

Which inhibition does the source give for `CCOC(=O)C1CCCN(Cc2nc(N)nc(Nc3ccccc3)n2)C1` (stereo not given) here?
The inhibition was 16.8%.

For `COCC(=O)Nc1sc2c(c1C(=O)OC)C(C(=O)OC)CC2` (stereo not given), which inhibition is on record?
The inhibition was 0.35%.

For `Cc1ccnc(NC(=O)CCC(=O)N(CC(=O)NC2CCCCC2)c2cccc(C)c2C)c1`, which inhibition is on record?
The inhibition was 18.7%.

Which inhibition does the source give for `Cc1ccc(NC(=O)C2CCCN2C(=O)Oc2ccccc2)cc1` (stereo not given) here?
The inhibition was 12.3%.

For `c1ccc2[nH]c(CSc3nnc(-c4ccncc4)o3)nc2c1`, which inhibition is on record?
The inhibition was 13.2%.

Which inhibition does the source give for `Cc1ccc(-c2c3c(=O)n(C)c(=O)n(C)c3cn2CCCN2CCOCC2)cc1` here?
Its inhibition is 18.9%.

With `CCOc1ccc(NC(=O)CN(C)S(=O)(=O)c2cccs2)cc1` as the compound, how does the inhibition read?
Its inhibition is -62.8%.

With `CCn1ncc(C2=NOC(C(=O)NCc3ccc(Cl)cc3)C2)c1C` (stereo not given) as the compound, how does the inhibition read?
Its inhibition is 86.7% (active).

Which inhibition does the source give for `CCOC(=O)C1CCCN(C(=O)c2ccc(CS(=O)(=O)Cc3ccccc3C)o2)C1` (stereo not given) here?
The inhibition was 5.13%.

Which inhibition does the source give for `CC(C)C(=O)Nc1nnc(CCc2nnc(NC(=O)C(C)C)s2)s1` here?
The inhibition was 19.9%.
